# Screening data from PubChem.
# The list is not random: actives were taken first. Their share in the collection is about 1.8%.
# Phagocyt inh = macrophage phagocytosis inhibition; J774A.1 macrophage IgG-bead phagocytosis, imaging; inhibition, % at 5 µM; hit rate 0.07% among 110,000; AID 1029;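 active means inhibition above the mean of the plate negative controls plus 5 SD, cut at about 13% in these data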;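 further: phagocytic index as fraction of beads internalized from green versus red external bead signal; plate controls were DMSO negative control for no effect and cytochalasin-D positive control for full effect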
# sdo1 growth = restores growth of sdo1-depleted yeast; S. cerevisiae sdo1-depleted JHY4D growth rescue, OD600 30 h; stronger effect = higher value; pdr5 snq2 efflux-pump mutant strain; hit rate 0.21% among 140,000; z-score at 10 µM; AID 817;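 active means z-score above 3 at both the 24 hr and the 30 hr optical density reads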;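 further: z-score against mean and SD of all compound wells on the same plate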
# Measles CPE = protection of cells from measles virus; Measles virus-infected cells, CPE protection, absorbance; protection (pct of control), % at 4 µM; hit rate 1.5% among 140,000; AID 841; in the data active means protection mostly above about 24%, no sharp cut-off; inactive means mostly below about 26%
# Numbers without * were called inactive; nt = no result shown; [ ] = remark or other dose.
SMILES,Phagocyt inh,sdo1 growth,Measles CPE
NS(=O)(=O)c1cccc(NC(=S)NC(=O)C23CC4CC(CC(C4)C2)C3)c1,-11,0.43,44*
CN(C)c1nc(OCC(=O)NC(C)(C)C)nc(N(C)C)n1,0,0.5,6
Cc1ccc2nsnc2c1S(=O)(=O)NCc1ccncc1,nt,0.34,6
CCCNC(=O)Nc1ccc2c(c1)N(C)C(=O)c1ccccc1S2,nt,0.42,60*
O=c1[nH]c(C2C3CC4CC(C3)CC2C4)nc2ccccc12 (configuration not stated),-12,-1.2,8
O=c1ccn(-c2cccc(C(F)(F)F)c2)nc1-c1ccn(-c2ccccc2)n1,-1,-0.68,10
CC(=O)NCCn1c(SCc2ccccc2C)nc2ccccc2c1=O,nt,-0.26,6
Cc1cnc(N)c2c(=O)oc3ccccc3c12,0,-0.57,10
O=C(CSc1nc(Nc2ccccc2)nc(N2CCOCC2)n1)N1CCc2ccccc21,0,-1.6,16
CC1CN(C(=O)COC(=O)c2cccs2)CC(C)O1 (configuration not stated),-1,0.36,36*
O=C(C1CC(c2ccccc2O)=NO1)N1CCc2ccccc2C1 (configuration not stated),-1,-0.94,47*
CCN(CC)c1nc2ccccc2c(N)c1-c1ccccc1,-2,0.69,33
COc1cc2nc(CSc3nc(-c4ccc(F)cc4)cs3)[nH]c(=O)c2cc1OC,-13,-0.4,18
O=C(Nc1cccn(Cc2c(Cl)cccc2Cl)c1=O)c1ccccc1Cl,nt,-0.79,48*
CCCCC#Cc1ccccc1CC(=O)Nc1ccccc1,nt,-1,15
CCc1ccc(N(C(=O)c2csnn2)C(C(=O)NCc2ccccc2)c2ccco2)cc1 (configuration not stated),nt,-0.46,35*
Cc1nn2c3ccccc3n(CCN3CCCCC3)c2nc1=O,nt,0.4,9
O=C(COC(=O)c1cc(Br)ccc1Cl)NC(=O)NCc1ccccc1,-1,-0.71,3
CC[n+]1c(/C=C/C=C/N(C(C)=O)c2ccccc2)sc2cc(OC)ccc21,70*[fluoresces],1,3
Cc1cccc(C(=O)O/N=C/c2c(N3CCOCC3)n(C)c3ccccc23)c1,-1,-1.3,32*
COc1ccc(N2CCN(C(=O)CSc3nnc4c(C)cc5cc(C)ccc5n34)CC2)cc1,-2,-0.48,29
CC(C(=O)Nc1cccnc1)N1C(=O)C2C3C=CC(C3)C2C1=O (configuration not stated),nt,1.8,8
Cc1ccc(-n2c(SCC(=O)N3CC(=O)Nc4ccccc43)nc3ccccc3c2=O)cc1,2,0.01,33*
COc1cc(CNc2ccc(N3CCOCC3)c(C(=O)O)c2)ccc1OCC(N)=O,-2,-0.08,14
COC(=O)c1ccc(Oc2c(C)oc3c(CN4CCN(C)CC4)c(O)ccc3c2=O)cc1,1,-0.15,23
SMILES,Phagocyt inh,sdo1 growth,Measles CPE
O=C(Oc1ccc2ccccc2c1Cl)N1CCCC1,2,-0.65,11
Cc1[nH]c2ccccc2c1C(=O)CN1CCN(C/C=C/c2ccccc2)CC1,0,-0.43,36
O=C1CCCC(=NCc2ccco2)C1,-1,0.17,36*
Cc1ccc(-n2c(SCC(=O)NCc3ccco3)nc3c(sc4ccccc43)c2=O)cc1,-2,-1.8,13
Cn1c(NCCCN2CCOCC2)nc2c1c(=O)n(Cc1ccc(Cl)c(Cl)c1)c(=O)n2C,0,-0.2,6
CN(C)c1ccc(N/C=C/C(=O)C(C)(C)C)cc1,1,1.3,53*
Cc1cccc(N2C(=O)CC(N3CCN(C(=O)c4ccccc4)CC3)C2=O)c1 (configuration not stated),-2,-0.44,15
COc1ccc(NC(=O)C2CC(=O)NC(Nc3cccc(C)c3)=N2)cc1 (configuration not stated),-3,0.43,4
Cc1cc(C)cc(-n2cc[nH]c2=S)c1,-6,1.1,7
COc1ccc(S(=O)(=O)NC(C(C)C)C(C)C)cc1OC,nt,0.64,9
FC(F)(F)c1cccc(N2CCc3cn[nH]c32)c1,0,-0.94,39*
COc1ccc(NC(C)=O)cc1NC(C)C(=O)Nc1ccc(F)cc1 (configuration not stated),0,-0.62,38
O=C(NCCCN1CCN(c2ccccc2F)CC1)C1CCC(=O)N1C1CCCC1 (configuration not stated),nt,0.89,4
CCC(C)N=C1SCC(C)(/C=N/O)S1 (configuration not stated),2,0.25,11
